Source: PubChem BioAssay
Calls of active or inactive are those of the source.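 How the source made its calls: active means compounds giving at least 50% inhibition in the cell-based MKP-3 phosphatase rescue imaging test; inactive means the rest.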

Tested on: not listed separately
Experiment: Primary imaging screen for DUSP6 inhibitors that restore phospho-Erk in transfected HeLa cells, chemical complementation (AID 609);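 on inhibition: phospho-Erk level distribution per well compared with pooled transfected vehicle control wells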
Settings: HeLa MKP-3 transfected, phospho-Erk imaging KS statistic; measured here: nuclear pErk red intensity z-score; at 10 µM; stronger effect = higher value; cells stimulated with TPA for 15 min

Compound	z-score
Cc1[nH]nc(-c2ccc(O)cc2O)c1Oc1ccccc1	-0.868
O=C(NCCC1=CCCCC1)c1ccc(=O)oc1	0.265
c1ccc(-n2ncc3c(N4CCCC4)ncnc32)cc1	-0.224
Cc1cc2c(c(=O)o1)C(CC(C)C)C(C#N)=C(N)O2 (centres undefined)	-0.119
O=c1cc(-c2ccco2)nc(-c2cccs2)o1	-0.386
O=C(Nc1nnc(SCc2ccccc2F)s1)c1ccco1	-0.101
CCN(CC)CCCN1C(=O)C(=O)/C(=C(/O)c2ccc(OC)cc2)C1c1ccco1 (centres undefined)	0.462
Cn1c(=O)[nH]c2cc(Cl)cnc21	-1.3
C[N+]1(CCNC(=O)/C=N/O)CCCCC1	0.488
COC(=O)c1ccc(C2/C(=C(\O)c3cccc(OC)c3)C(=O)C(=O)N2CCCN(C)C)cc1 (centres undefined)	-0.8
Cc1cc(=O)oc(C)c1C(=O)n1nc(C)c2c1C[C@@H]1[C@H]2C1(C)C	-1.17
CCN(CC)CCNc1ncnc2c1[nH]c1ccc(OC)cc12	-1.12
Cn1c(=O)c2c(nc(Br)n2CCSc2nc3ccccc3o2)n(C)c1=O	-1.22
CCc1ccc(-c2cn3nc(C)c(C)nc3n2)cc1	-0.591
CCOC(=O)CSc1nc(N)c(C(=O)Nc2ccc(N(C)C)cc2)s1	-1.52
CCN(CC)Cc1cc(C(C)=O)ccc1OCC(C)C	-0.997
Cn1c(NCc2ccccc2)nc2c1c(=O)n(Cc1ccc(Br)cc1)c(=O)n2C	0.876
CC12CCC(=O)N1c1c(sc3nc(N4CCOCC4)c4c(c13)CCCC4)C(=O)N2 (centres undefined)	0.642
CCOc1ccc(-c2nc(C#N)c(N3CCN(CC)CC3)o2)cc1	0.968
NC(=O)CSc1nnc2n(-c3ccccc3)c(=O)c3c4c(sc3n12)CCCCC4	0.285

Biological target: Dual specificity protein phosphatase 6 (Homo sapiens) (UniProt Q16828)
Experiment: as above
Settings: HeLa MKP-3 transfected, phospho-Erk imaging KS statistic; at 10 µM; stronger effect = higher value; cells stimulated with TPA for 15 min

Dual specificity protein phosphatase 6 (Homo sapiens), sequence (Q16828 whole entry, looked up): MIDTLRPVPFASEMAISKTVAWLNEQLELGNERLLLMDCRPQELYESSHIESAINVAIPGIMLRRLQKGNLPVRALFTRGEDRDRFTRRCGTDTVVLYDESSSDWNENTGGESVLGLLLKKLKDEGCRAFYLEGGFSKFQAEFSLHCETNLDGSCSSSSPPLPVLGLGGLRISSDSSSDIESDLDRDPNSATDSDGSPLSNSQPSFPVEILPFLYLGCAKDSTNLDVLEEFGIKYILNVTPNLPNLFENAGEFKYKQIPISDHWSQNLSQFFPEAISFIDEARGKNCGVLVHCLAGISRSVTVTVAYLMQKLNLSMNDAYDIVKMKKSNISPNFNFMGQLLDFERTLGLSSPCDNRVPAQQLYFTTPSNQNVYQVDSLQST

Compound	inhibition
Cc1cc(NC(CC(C)C)C(=O)O)nc(Cc2ccccc2)n1 (centres undefined)	5.42% (inactive)
CSc1nc2[nH]c3c(c2c2nnnn12)CCCC3	13.4% (inactive)
CCOc1ccc(N2C(=O)CC(N)C2=O)cc1 (centres undefined)	-13.3% (inactive)
Cc1nn2cnc3sc4c(c3c2nc1=O)CCCC4	13.9% (inactive)
Nc1c(C(=O)NCc2ccco2)sc2nc(N3CCOCC3)c3c(c12)CCCC3	7.93% (inactive)
CC(NC(=O)Nc1ccc(O)cc1)(C(F)(F)F)C(F)(F)F	-3.95% (inactive)
Cc1cccc(-c2nnc3n2N=C(c2ccccc2)CS3)c1	16.8% (inactive)
N#Cc1nc(COc2ccccc2)oc1N1CCCC1	4.37% (inactive)
COCCn1c(SCc2c(F)cccc2Cl)nc2c1c(=O)[nH]c(=O)n2C	40.7% (inactive)
Cn1c(=O)[nH]c(=O)c2c1nc(Br)n2CCSc1nnnn1-c1ccccc1	3.42% (inactive)
Cn1c(N)c(C#N)c(C#N)c1-c1ccccc1	-2.59% (inactive)
CCOC(=O)CC(=O)CSc1nnc2sc3ccccc3n12	3.97% (inactive)
CCc1nc(NC2CCCCC2)c(C#N)c2c1COC(C)(C)C2	29.5% (inactive)
CCc1nc(N2CCOCC2)c(C#N)c2c1CCCC2	9.42% (inactive)
COC(=O)c1ccc(C2/C(=C(\O)c3ccc4c(c3)OCCO4)C(=O)C(=O)N2CCCN(C)C)cc1 (centres undefined)	9.82% (inactive)
C=CCOc1ccc(/C(O)=C2/C(=O)C(=O)N(CCCN3CCOCC3)C2c2ccccc2)cc1 (centres undefined)	7.73% (inactive)
Cc1cc(=O)oc2ccc(OCC(=O)N3CCc4ccccc43)cc12	-2.29% (inactive)
Cc1ccc(NC(=O)Cn2nc(C)c3ccccc3c2=O)cc1	9.07% (inactive)
O=C(c1ccccc1)n1c(=S)nc2ccccn21	7.21% (inactive)
CCC(C)Nc1nc(OC)nc(N(C)C#N)n1 (centres undefined)	-9.53% (inactive)
Cc1[nH]nc(-c2ccc(O)cc2O)c1Oc1ccccc1	15.9% (inactive)
O=C(NCCC1=CCCCC1)c1ccc(=O)oc1	-2.29% (inactive)
c1ccc(-n2ncc3c(N4CCCC4)ncnc32)cc1	7.42% (inactive)
Cc1cc2c(c(=O)o1)C(CC(C)C)C(C#N)=C(N)O2 (centres undefined)	-1.12% (inactive)
O=c1cc(-c2ccco2)nc(-c2cccs2)o1	9.91% (inactive)
O=C(Nc1nnc(SCc2ccccc2F)s1)c1ccco1	5.35% (inactive)
CCN(CC)CCCN1C(=O)C(=O)/C(=C(/O)c2ccc(OC)cc2)C1c1ccco1 (centres undefined)	-0.233% (inactive)
Cn1c(=O)[nH]c2cc(Cl)cnc21	3.42% (inactive)
C[N+]1(CCNC(=O)/C=N/O)CCCCC1	-0.624% (inactive)
